# In PubChem BioAssay AID1053 (University of Pittsburgh Molecular Library Screening Center, 2008):
# Where “and” joins values, the source holds several entries; their conditions need not be identical. Equal entries are not always repeated. Calls of active or inactive are those of the source. No rule for the calls is given here.
# Molecular target: Serine/threonine-protein kinase PLK1 (Homo sapiens) (UniProt P53350)
# Assay: Plk1 polo box domain binding inhibitors, SAR follow-up, biochemical, fluorescence polarization, purchased analogs (AID 1053)
# Conditions: Plk1 PBD fluorescence polarization peptide binding; at 20 µM; stronger effect = higher value
# Sequence of Serine/threonine-protein kinase PLK1 (Homo sapiens) (P53350 whole entry, looked up, the tested form may be a part): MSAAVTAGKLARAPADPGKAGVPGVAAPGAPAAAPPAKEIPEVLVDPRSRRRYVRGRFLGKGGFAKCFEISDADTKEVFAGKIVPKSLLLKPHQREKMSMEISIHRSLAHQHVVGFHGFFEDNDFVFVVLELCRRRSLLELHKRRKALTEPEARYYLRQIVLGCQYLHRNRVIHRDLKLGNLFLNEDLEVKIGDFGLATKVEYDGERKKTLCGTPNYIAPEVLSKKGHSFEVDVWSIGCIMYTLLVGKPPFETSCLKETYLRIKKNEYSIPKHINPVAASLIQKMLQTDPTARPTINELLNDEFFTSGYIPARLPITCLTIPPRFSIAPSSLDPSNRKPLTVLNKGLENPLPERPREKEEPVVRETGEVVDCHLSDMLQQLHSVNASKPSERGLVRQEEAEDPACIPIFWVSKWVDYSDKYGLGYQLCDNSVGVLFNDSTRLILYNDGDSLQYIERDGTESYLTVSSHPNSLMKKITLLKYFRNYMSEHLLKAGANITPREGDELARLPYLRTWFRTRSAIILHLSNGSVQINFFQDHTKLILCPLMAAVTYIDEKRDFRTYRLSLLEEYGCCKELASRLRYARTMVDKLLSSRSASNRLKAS
row,SMILES,inhibition
1,CCOC(=O)c1ccc(N=Cc2c(O)n(-c3cccc(C)c3)c(=O)[nH]c2=O)cc1,-57.1% (inactive)
2,CCn1nc(-c2ccccc2Br)nc2c(=O)n(C)c(=O)nc1-2,34.5% (inactive)
3,CC(=O)N(CN1C(=O)c2ccccc2C1=O)c1ccc(Cl)c(Cl)c1,-88.3% (inactive)
4,CCCOC(=O)c1ccc(NC(=O)c2c(F)c(F)c(F)c(F)c2F)cc1,-41.6% (inactive)
5,CCCCOC(=O)c1ccc(NC(=O)c2cc(OCC)c(OCC)c(OCC)c2)cc1,-30.5% (inactive)
6,COc1ccc(N(/C=C2\Sc3ccccc3C2=O)C(C)=O)cc1,-312% (inactive)
7,CC(=O)Oc1ccccc1N(/C=C1/Sc2ccccc2C1=O)C(C)=O,-290% (inactive)
8,CCN(CC)CCOC(=O)c1ccc(NC(=O)c2cc(OC)c(OC)cc2OC)cc1,-46.3% (inactive)
9,COc1cc(C=C2C(=O)NC(=O)NC2=O)ccc1OCc1ccc(Cl)cc1Cl,-58.1% (inactive)
10,Cc1ccc(C(=O)CN2C=CC(=C(O)NCc3ccccc3)C=C2)cc1,-52.1% (inactive)
11,Cn1c(=O)c2nc(-c3ccccc3)c(=O)[nH]c2n(C)c1=O,-31.3% (inactive)
12,CC(=O)c1ccc(N(CN2C(=O)c3ccc([N+](=O)[O-])cc3C2=O)C(C)=O)cc1,-32.8% (inactive)
13,O=C(COC(=O)c1ccc(NC(=O)c2ccc(Cl)cc2)cc1)c1ccccc1,41.3% (inactive)
14,Cn1c(=O)c2nc(-c3ccccc3)c(-c3ccccc3)nc2n(C)c1=O,-30.5% (inactive)
15,Cn1c(=O)[nH]c(=O)c2nc(-c3ccccc3)c(-c3ccccc3)nc21,-33.3% (inactive)
16,CC(=O)N(CN1C(=O)c2ccccc2C1=O)c1ccc(Br)cc1,-29.4% (inactive)
17,COc1ccccc1N(/N=C1\Sc2ccccc2C1=O)C(C)=O,6.58% (inactive)
18,CCCCCC(=O)N(CN1C(=O)c2ccccc2C1=O)c1ccc(OCc2ccccc2)cc1,-7.17% (inactive)
19,Cn1c(=O)[nH]c2nnc(-c3ccccc3)nc2c1=O,-31% (inactive)
20,CCCCOC(=O)c1ccc(N=Cc2c(O)[nH]c(=O)[nH]c2=O)cc1,44.5% (inactive)
21,Cn1c(=O)[nH]c2nnc(-c3ccc(C(F)(F)F)cc3)nc2c1=O,-39.5% (inactive) and -40.5% (inactive)
22,CC(=O)N(CN1C(=O)c2ccccc2C1=O)c1cccc(C)c1,-35.8% (inactive)
23,CCOC(=O)c1ccc(NC(=O)C2CCC(C(C)(C)C)CC2)cc1 (centres undefined),8.43% (inactive)
24,CCCOC(=O)c1ccc(NC(=O)c2cc(-c3cccs3)nc3c(C)c(Cl)ccc23)cc1,36.6% (inactive)
